# Measurements from PubChem BioAssay (Tox21).
# Values without a mark were called inactive. Results filed as inconclusive are left out. Entries that show only a call come without a potency. Active and inactive are the calls of the source. Unless noted, the call rests on the fitted dose curve; in most records, active means well fitted curve in the direction sought with a large enough effect in the repeat runs; inconclusive means weak or mixed curves; inactive means no such curve, though single readings can be large; an effect the other way counts as inactive or inconclusive.
# Tests used:
# [1] = qHTS assay to identify small molecule antagonists of the estrogen related receptor (ERR) signaling pathway from Tox21 library - cell viability counter screen (AID 1224834); further: nearly all actives have a fitted effect of over 30% in size
# Method in brief: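 In this quantitative HTS format, ERR cells receive compounds in DMSO and are incubated for 17.5 h at 37 C. Live-cell protease activity is then detected with CellTiter-Fluor.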
# [2] = qHTS assay to identify small molecule agonists of the constitutive androstane receptor (CAR) signaling pathway - cell viability counter screen (AID 1224836); further: nearly all actives have a fitted effect of over 45% in size
# Method in brief: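 HepG2 cells stably carrying hCAR and a CYP2B6-2.2kb reporter were plated 4 h, then given compounds at 15 concentrations plus PK11195 (final 0.75 uM). After 23 h at 37 C, viability was read by CellTiter-Fluor fluorescence.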
# [3] = qHTS assay to identify small molecule antagonists of the constitutive androstane receptor (CAR) signaling pathway - cell viability counter screen (AID 1224837); further: nearly all actives have a fitted effect of over 45% in size
# Method in brief: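 In quantitative HTS format, compounds at 15 concentrations were applied to HepG2 cells double-transfected with hCAR and CYP2B6-2.2kb under 50 nM CITCO stimulation; live-cell protease activity was read after 23 hr via CellTiter-Fluor.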
# [4] = qHTS assay to identify small molecule antagonists of the estrogen related receptor signaling pathway with the pleiotropic PPARgamma coactivator (PGC) from Tox21 10K library - cell viability counter screen (AID 1224840; active means well fitted cell-killing curve with a large enough effect in the repeat runs, not every such curve was filed as active; further: nearly all actives have a fitted effect of over 40% in size)
# Method in brief: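 Viability counter screen, PGC/ERR cells: 17.5 h compound exposure at 37 C, CellTiter-Fluor fluorescence endpoint.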
# [5] = molecular target: Thyrotropin receptor (Homo sapiens) (UniProt P16473); assay: qHTS assay to identify small molecule agonists of the thyroid stimulating hormone receptor (TSHR) signaling pathway (AID 1224843; calls by dose curve; further: nearly all actives have a fitted effect of over 45% in size)
# Method in brief: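 Agonist activity read as cAMP rise via d2/cryptate HTRF competition, 1 h room-temperature detection, in HEK293 cells expressing TSHR. Fifteen-point titrations, each run in triplicate, with a 30 min room-temperature incubation beforehand.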
# [6] = qHTS assay to identify small molecule agonists of the hypoxia (HIF-1) signaling pathway - cell viability counter screen (AID 1224844; calls by dose curve; further: nearly all actives have a fitted effect of over 50% in size)
# Method in brief: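 Same wells as the HIF-1 reporter screen; ME-180 cells carrying HRE-bla, 17 hr treatment at 37C; CellTiter-Glo luminescence read after 30 min at room temperature.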
# [7] = qHTS assay to identify small molecule agonists of H2AX (AID 1224845; active means well fitted activation curve with a large enough effect in the signal ratio in the repeat runs, not every such curve was filed as active; the % refers to the signal ratio)
# Method in brief: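 Phospho-H2AX Ser139 measured by HTRF (ex 320 nm; em 665 and 620 nm) after 24 hr antibody incubation. Compounds, 15 concentrations, 0.76% DMSO, were applied to CHO-K1 cells for 3hr at 37C before lysis.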
# [8] = qHTS assay to identify small molecule agonists of the hypoxia (HIF-1) signaling pathway (AID 1224846; active means well fitted activation curve with a large enough effect in the signal ratio in the repeat runs, not every such curve was filed as active; the % refers to the signal ratio)
# Method in brief: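 In ME-180 cells bearing an HRE-bla construct, 17 h treatment with DMSO-dissolved compounds at 37C was followed by CCF4-AM loading to quantify reporter induction.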
# [9] = qHTS assay to identify small molecule agonists of H2AX - cell viability counter screen (AID 1224847; calls by dose curve; further: top concentration of the series differs between compounds; nearly all actives have a fitted effect of over 30% in size)
# Method in brief: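 Wild-type CHO-K1 cells (10% FBS medium) were plated overnight at 37C, exposed to compounds at 15 concentrations for 3 hr at 37C (0.76% DMSO final), and viability was read as CellTiter-Glo luminescence after 30 min at room temperature.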
# [10] = qHTS RealTime-Glo MT Cell Viability Assay in HepG2 cells - 24 hour (AID 1224867); further: nearly all actives have a fitted effect of over 50% in size
# Method in brief: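 HepG2 cells were seeded at 600 cells/well together with NanoLuc luciferase and a cell-permeant prosubstrate, preincubated 5 h at 37 C/5% CO2, then pin-dosed with compounds in DMSO. Nonlytic luminescence from viable cells was read at each time point.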
# [11] = qHTS RealTime-Glo MT Cell Viability Assay in HEK293 cells - 32 hour (AID 1224868); further: top concentration of the series differs between compounds; nearly all actives have a fitted effect of over 50% in size
# Method in brief: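 HEK293 cells were seeded at 600 cells/well together with NanoLuc luciferase and cell-permeant prosubstrate, preincubated 5 h at 37 C/5% CO2, then given compound in DMSO by pintool. Luminescence from viable-cell prosubstrate reduction was read repeatedly over 40 h.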
# [12] = A CellTox Green Cytotoxicity Assay to monitor cytotoxicity in HEK293 cells - 0 hour (AID 1224869); further: nearly all actives have a fitted effect of over 50% in size
# Method in brief: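 Homogeneous no-lysis format: HEK293 cell suspension mixed with CellTox Green reagent, seeded, incubated 5 h at 37 C/5% CO2, then dosed by pintool with compound in DMSO.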
# [13] = molecular target: Luciferin 4-monooxygenase (Photinus pyralis) (UniProt P08659); assay: qHTS assay to identify small molecule inhibitors of firefly luciferase (AID 1224835); further: nearly all actives have a fitted effect of over 25% in size; further: potency means the concentration at half of the fitted maximal effect
# Method in brief: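 Inhibition of purified Photinus luciferase is measured by luminescence. Substrate levels (D-luciferin, ATP) sit at their KM values. Each compound is tested in a concentration series.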
# [14] = molecular target: Nuclear receptor subfamily 1 group I member 3 (Homo sapiens) (UniProt Q14994); assay: qHTS assay to identify small molecule antagonists of the constitutive androstane receptor (CAR) signaling pathway (AID 1224838); further: nearly all actives have a fitted effect of over 40% in size
# Method in brief: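 CITCO-stimulated (50 nM final) HepG2 cells stably transfected with hCAR and CYP2B6-2.2kb luciferase were exposed to compounds at 15 concentrations for 24 h at 37 C/5% CO2. A luciferase reagent was added and luminescence recorded after 30 min.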
# [15] = molecular target: Nuclear receptor subfamily 1 group I member 3 (Homo sapiens) (UniProt Q14994); assay: qHTS assay to identify small molecule agonists of the constitutive androstane receptor (CAR) signaling pathway (AID 1224839);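 further: HepG2 cells stably carrying human CAR and a CYP2B6 luciferase reporter; nearly all actives have a fitted effect of over 15% in size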
# Method in brief: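 HepG2 cells stably expressing hCAR and a CYP2B6-2.2kb luciferase reporter were treated with compounds at 15 concentrations plus 0.75 uM PK11195 (final) for 24 h at 37 C; luminescence was read after ONE-Glo addition.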
# [16] = qHTS assay to identify small molecule antagonists of the estrogen related receptor signaling pathway with the pleiotropic PPARgamma coactivator (PGC) from Tox21 10K library (AID 1224841; call rule not given here)
# Method in brief: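 In the PGC/ERR line, DMSO solutions of test chemicals are pin-delivered to 2,000 cells/well six hours after dispensing. Following eighteen hours' incubation, One-Glo reagent is added and luminescence recorded.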
# [17] = qHTS assay to identify small molecule agonists of the estrogen related receptor signaling pathway with the pleiotropic PPARgamma coactivator (PGC) from Tox21 10K library (AID 1224842); further: nearly all actives have a fitted effect of over 15% in size
# Method in brief: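 Luminescence from One-Glo (30 min, room temperature) measured after PGC/ERR cells had 18 h at 37 C with pinned compound (23 nL in DMSO). Cells had been seeded at 2,000 per well and pre-incubated 6 h.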
# [18] = qHTS assay to identify small molecule antagonists of the estrogen related receptor (ERR) signaling pathway from Tox21 library (AID 1224848); further: nearly all actives have a fitted effect of over 50% in size
# Method in brief: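 Luciferase luminescence (ONE-Glo, 30 min room temperature) was the read-out. Cells of the NTP-supplied ERR line, 2,000 per well, were given 6 h at 37 C before compound addition in DMSO and 18 h exposure at 37 C.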
# [19] = qHTS assay to identify small molecule agonists of the estrogen related receptor (ERR) signaling pathway from Tox21 library (AID 1224849; calls by dose curve; further: nearly all actives have a fitted effect of over 15% in size); conditions: ERR reporter cell line, ONE-Glo luciferase, 18 h; at 92.4 µM (top of the series) unless noted
# Method in brief: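 Reporter cells (ERR, NTP source) treated with Tox21 10K compounds 18 h, 37 C. Readout: ONE-Glo luminescence, 30 min RT.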
# Chain of Nuclear receptor subfamily 1 group I member 3 (Homo sapiens) (Q14994 whole entry, looked up): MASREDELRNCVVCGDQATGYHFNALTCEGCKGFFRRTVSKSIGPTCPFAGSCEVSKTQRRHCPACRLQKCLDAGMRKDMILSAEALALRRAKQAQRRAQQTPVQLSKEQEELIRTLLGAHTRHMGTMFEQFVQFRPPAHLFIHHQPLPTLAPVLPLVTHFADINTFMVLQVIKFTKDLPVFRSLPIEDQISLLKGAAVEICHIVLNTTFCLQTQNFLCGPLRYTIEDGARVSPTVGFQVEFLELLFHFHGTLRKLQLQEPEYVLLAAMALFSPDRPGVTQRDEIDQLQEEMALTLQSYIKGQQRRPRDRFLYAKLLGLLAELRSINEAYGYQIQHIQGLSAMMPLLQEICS
# Chain of Thyrotropin receptor (Homo sapiens) (P16473 whole entry, looked up): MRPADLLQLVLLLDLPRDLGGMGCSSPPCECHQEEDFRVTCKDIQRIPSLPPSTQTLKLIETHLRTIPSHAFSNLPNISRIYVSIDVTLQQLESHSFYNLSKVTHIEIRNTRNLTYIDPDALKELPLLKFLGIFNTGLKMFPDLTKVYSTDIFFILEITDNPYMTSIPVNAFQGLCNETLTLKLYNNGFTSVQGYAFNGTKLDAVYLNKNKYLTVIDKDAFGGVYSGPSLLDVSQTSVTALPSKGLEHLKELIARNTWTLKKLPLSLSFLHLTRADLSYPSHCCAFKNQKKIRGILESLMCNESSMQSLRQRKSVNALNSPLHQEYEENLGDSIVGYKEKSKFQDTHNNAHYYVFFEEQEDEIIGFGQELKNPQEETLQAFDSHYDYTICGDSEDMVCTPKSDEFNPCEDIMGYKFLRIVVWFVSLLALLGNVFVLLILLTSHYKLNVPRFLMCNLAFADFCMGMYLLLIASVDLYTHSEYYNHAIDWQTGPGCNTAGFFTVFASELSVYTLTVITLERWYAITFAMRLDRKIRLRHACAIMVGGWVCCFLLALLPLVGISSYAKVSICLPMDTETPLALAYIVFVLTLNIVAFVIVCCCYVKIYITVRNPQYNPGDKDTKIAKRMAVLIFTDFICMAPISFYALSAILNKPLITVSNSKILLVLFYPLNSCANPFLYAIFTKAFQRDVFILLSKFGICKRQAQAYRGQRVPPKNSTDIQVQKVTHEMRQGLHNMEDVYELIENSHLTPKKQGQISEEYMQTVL
# Chain of Luciferin 4-monooxygenase (Photinus pyralis) (P08659 whole entry, looked up): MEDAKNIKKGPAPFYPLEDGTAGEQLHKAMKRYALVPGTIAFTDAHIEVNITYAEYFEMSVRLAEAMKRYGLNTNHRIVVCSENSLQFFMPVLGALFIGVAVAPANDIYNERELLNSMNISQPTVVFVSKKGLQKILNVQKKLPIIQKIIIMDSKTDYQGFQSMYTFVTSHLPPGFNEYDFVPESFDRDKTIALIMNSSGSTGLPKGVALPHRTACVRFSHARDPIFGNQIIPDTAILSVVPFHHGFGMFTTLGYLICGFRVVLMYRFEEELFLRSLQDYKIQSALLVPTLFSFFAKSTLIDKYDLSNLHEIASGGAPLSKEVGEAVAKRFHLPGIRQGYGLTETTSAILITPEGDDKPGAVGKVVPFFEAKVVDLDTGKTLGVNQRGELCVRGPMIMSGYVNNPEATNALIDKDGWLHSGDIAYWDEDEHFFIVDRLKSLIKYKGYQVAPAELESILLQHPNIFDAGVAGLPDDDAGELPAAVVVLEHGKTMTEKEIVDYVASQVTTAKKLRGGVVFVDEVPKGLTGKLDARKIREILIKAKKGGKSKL
smiles,measurement,setting,value
NCCN1CCOCC1,Potency,[1],inactive
same,Potency,[2],inactive
same,Potency,[3],inactive
same,outcome,[4],inactive
same,Potency,[5],inactive
same,outcome,[6],inactive
same,outcome,[7],inactive
same,outcome,[8],inactive
same,Potency,[9],inactive
same,outcome,[10],inactive
same,Potency,[11],inactive
same,outcome,[12],inactive
N[C@@H](COP(=O)(O)O)C(=O)O,"activity change, negative = inhibition",[13],0.319% [at 23.6 µM]
same,"viability change, negative = cytotoxic",[2],0.478% [at 19 µM]
same,"activity change, negative = cytotoxicity",[3],10.4% [at 19 µM]
same,"activity, negative = inhibition",[14],2.8% [at 19 µM]
same,activation,[15],-2.56% [at 19 µM]
same,"viability change, negative = cytotoxic",[4],2.06% [at 19 µM]
same,activation,[5],7.34% [at 19 µM]
same,"activity change, negative = cytotoxicity",[6],-1.64% [at 15.8 µM]
same,activation (H2AX phosphorylation),[7],-3.89% [at 31.6 µM]
same,"activity change, negative = cytotoxicity",[9],-1.2% [at 31.6 µM]
same,"activity change, negative = cytotoxicity",[10],0.52% [at 15.8 µM]
same,"activity change, negative = cytotoxic",[11],2.67% [at 15.8 µM]
same,cytotoxicity,[12],-3.53% [at 15.8 µM]
CC(C)=CCOC(=O)c1ccccc1,Potency,[1],inactive
same,Potency,[2],inactive
same,Potency,[3],inactive
same,outcome,[4],inactive
same,Potency,[16],inactive
same,outcome,[17],inactive
same,Potency,[5],inactive
same,outcome,[6],inactive
same,outcome,[7],inactive
same,outcome,[8],inactive
same,Potency,[9],inactive
same,Potency,[18],inactive
same,"activity change, positive = activation",[19],2.82%
same,outcome,[10],inactive
same,Potency,[11],inactive
same,outcome,[12],inactive
O=C(c1ccc(O)cc1)c1ccc(O)c(O)c1O,Potency,[13],63.5 µM (active)
same,outcome,[4],inactive
same,Potency,[16],inactive
same,outcome,[17],inactive
same,outcome,[6],inactive
same,outcome,[8],inactive
same,Potency,[9],inactive
same,Potency,[18],inactive
same,"activity change, positive = activation",[19],-5.51%
same,outcome,[10],inactive
same,Potency,[11],inactive
same,outcome,[12],inactive
CC(CO)c1ccccc1 (stereo not given),Potency,[13],inactive
same,Potency,[2],inactive
same,outcome,[14],inactive
same,Potency,[15],inactive
same,outcome,[4],inactive
same,Potency,[5],inactive
same,outcome,[6],inactive
same,outcome,[7],inactive
same,outcome,[8],inactive
same,Potency,[9],inactive
same,outcome,[10],inactive
same,Potency,[11],inactive
same,outcome,[12],inactive
CCCCOC(=O)c1ccccc1,Potency,[2],inactive
same,Potency,[3],inactive
same,outcome,[4],inactive
same,Potency,[16],inactive
same,outcome,[17],inactive
same,Potency,[5],inactive
same,outcome,[6],inactive
same,outcome,[7],inactive
same,outcome,[8],inactive
same,Potency,[9],inactive
same,Potency,[18],inactive
same,"activity change, positive = activation",[19],1.54%
same,outcome,[10],inactive
same,Potency,[11],inactive
same,outcome,[12],inactive
COc1nccnc1NS(=O)(=O)c1ccc(N)cc1,Potency,[13],inactive
same,Potency,[3],inactive
same,outcome,[14],inactive
same,Potency,[15],inactive
same,outcome,[4],inactive
same,Potency,[16],inactive
same,outcome,[17],inactive
same,Potency,[5],inactive
same,outcome,[6],inactive
same,outcome,[7],inactive
same,Potency,[9],inactive
same,Potency,[18],inactive
same,"activity change, positive = activation",[19],-1.96% [at 42.5 µM]
same,outcome,[10],inactive
same,Potency,[11],inactive
same,outcome,[12],inactive
CC(N)C(=O)OC(C)(C)Cc1ccc(Cl)cc1 (stereo not given),Potency,[13],inactive
same,Potency,[2],inactive
same,outcome,[14],inactive
same,Potency,[15],inactive
same,Potency,[5],inactive
same,outcome,[6],inactive
same,outcome,[7],inactive
same,outcome,[8],inactive
same,Potency,[9],inactive
same,outcome,[10],inactive
same,Potency,[11],inactive
same,outcome,[12],inactive
CO[C@@H]1[C@@H](OC(N)=O)[C@@H](O)[C@H](Oc2ccc3c(O)c(NC(=O)c4ccc(O)c(CC=C(C)C)c4)c(=O)oc3c2C)OC1(C)C,Potency,[13],inactive
same,Potency,[2],inactive
same,outcome,[14],inactive
same,Potency,[15],inactive
same,outcome,[4],inactive
same,Potency,[16],inactive
same,outcome,[17],inactive
same,Potency,[5],inactive
same,outcome,[6],inactive
same,outcome,[7],inactive
same,Potency,[9],inactive
same,Potency,[18],inactive
same,"activity change, positive = activation",[19],-2.51% [at 42.5 µM]
same,outcome,[10],inactive
same,Potency,[11],inactive
same,outcome,[12],inactive
